Test results reported in PubChem BioAssay (NCI).
The panel holds about 83,000 compounds, 20% with a hit somewhere; the sample as a whole holds those more often.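 How to read the values: 0–100, growth inhibition (40 = 60% inhibited); 0, no net growth; -100 to 0, cell death (-40 = 40% of starting cells died; -100 = all dead).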 Activity calls are given as the source filed them. Rule for the calls: active = growth percent below 10; inactive = the rest.

Experiments:
Test in all cases: NCI-60 one-dose screen, 48 h (100 = growth as untreated, 0 = no growth, -100 = all killed)
DU-145 prostate = settings: 10 µM unless noted
K-562 leukemia = settings: 10 µM unless noted
MALME-3M melanoma = settings: 10 µM unless noted
MDA-MB-231 breast = settings: 10 µM unless noted
SF-268 CNS = settings: 10 µM unless noted
SF-295 CNS = settings: 10 µM unless noted
SF-539 CNS = settings: 10 µM unless noted
M14 melanoma = settings: 10 µM unless noted
HCT-15 colon = settings: 10 µM unless noted
HT29 colon = settings: 10 µM unless noted
SNB-75 CNS = settings: 10 µM unless noted
SNB-19 CNS = settings: 10 µM unless noted
U251 CNS = settings: 10 µM unless noted
PC-3 prostate = settings: 10 µM unless noted
SK-MEL-5 melanoma = settings: 10 µM unless noted
UACC-62 melanoma = settings: 10 µM unless noted
LOX IMVI melanoma = settings: 10 µM unless noted
SK-MEL-28 melanoma = settings: 10 µM unless noted
RXF 393 renal = settings: 10 µM unless noted
UACC-257 melanoma = settings: 10 µM

Measured: growth

COc1ccc(/C=c2\sc3n(c2=O)C2C(NN=3)N(C)C(=O)N2C)cc1 (stereo unspecified)
active: DU-145 prostate 9.2% | K-562 leukemia -34.6% | SF-295 CNS -7.19% | SF-539 CNS -16.6% | HT29 colon 8.76% | SNB-75 CNS -20.5% | SK-MEL-5 melanoma 6.02%
inactive: MALME-3M melanoma 25% | MDA-MB-231 breast 42.5% | SF-268 CNS 71.3% | M14 melanoma 15.4% | HCT-15 colon 28.5% | SNB-19 CNS 33.9% | U251 CNS 29.3% | PC-3 prostate 25.4% | UACC-62 melanoma 41.9% | LOX IMVI melanoma 44.3% | SK-MEL-28 melanoma 54.7%

CCCCNc1nnc(-c2cc(-c3cc4ccccc4o3)nn2-c2ccccc2)o1
inactive: DU-145 prostate 102% | K-562 leukemia 83% | MALME-3M melanoma 93.1% | MDA-MB-231 breast 91.4% | SF-268 CNS 93.9% | SF-295 CNS 98.7% | SF-539 CNS 97.4% | M14 melanoma 108% | HCT-15 colon 95.3% | HT29 colon 93.6% | SNB-75 CNS 102% | SNB-19 CNS 91.2% | U251 CNS 82.1% | PC-3 prostate 83.6% | SK-MEL-5 melanoma 71.9% | UACC-62 melanoma 76.7% | LOX IMVI melanoma 82.3% | SK-MEL-28 melanoma 108%

O=C(Nc1ccccc1)OCC1OCOC(COC(=O)Nc2ccccc2)C1OC(=O)Nc1ccccc1 (stereo unspecified)
inactive: DU-145 prostate 43.7% | K-562 leukemia 57.9% | MALME-3M melanoma 72.2% | RXF 393 renal 37% | SF-268 CNS 39.8% | SF-295 CNS 90.5% | SF-539 CNS 72.4% | UACC-257 melanoma 102% | M14 melanoma 16.2% | HCT-15 colon 51.7% | HT29 colon 43.1% | SNB-75 CNS 32% | SNB-19 CNS 73.2% | U251 CNS 74.9% | PC-3 prostate 64.2% | SK-MEL-5 melanoma 67.8% | UACC-62 melanoma 73.1% | LOX IMVI melanoma 29.7% | SK-MEL-28 melanoma 39.2%

O=C1CCCCC=C1C[N+](=O)[O-]
inactive: DU-145 prostate 106% | K-562 leukemia 27.8% | MALME-3M melanoma 73.2% | MDA-MB-231 breast 107% | SF-268 CNS 94.2% | SF-295 CNS 97.7% | SF-539 CNS 101% | M14 melanoma 91.3% | HCT-15 colon 75.2% | HT29 colon 83.3% | SNB-75 CNS 105% | SNB-19 CNS 97.5% | PC-3 prostate 85.5% | SK-MEL-5 melanoma 71.9% | UACC-62 melanoma 91.8% | LOX IMVI melanoma 81.1% | SK-MEL-28 melanoma 89.2%

Cc1oc2nc[nH]c(=O)c2c1C(=O)/C=C/c1ccc(Cl)cc1Cl
inactive: DU-145 prostate 78.2% | K-562 leukemia 17.8% | MALME-3M melanoma 99.9% | MDA-MB-231 breast 89% | SF-268 CNS 94.6% | SF-295 CNS 104% | SF-539 CNS 93.3% | M14 melanoma 93.9% | HCT-15 colon 50.6% | HT29 colon 30.4% | SNB-75 CNS 44.6% | SNB-19 CNS 84% | U251 CNS 85.1% | PC-3 prostate 59.2% | SK-MEL-5 melanoma 81.6% | UACC-62 melanoma 53.5% | LOX IMVI melanoma 52.2% | SK-MEL-28 melanoma 89.1%

CCCCCCc1nc2c(c(C)nn2-c2ccccc2)c2c1CCCCC2
inactive: DU-145 prostate 108% | K-562 leukemia 111% | MALME-3M melanoma 105% | RXF 393 renal 115% | SF-268 CNS 105% | SF-295 CNS 103% | SF-539 CNS 105% | UACC-257 melanoma 93.3% | M14 melanoma 118% | HCT-15 colon 108% | HT29 colon 100% | SNB-75 CNS 105% | SNB-19 CNS 99.9% | U251 CNS 102% | PC-3 prostate 94.1% | SK-MEL-5 melanoma 94.3% | UACC-62 melanoma 101% | LOX IMVI melanoma 98.2% | SK-MEL-28 melanoma 107%

COc1ccc(C(=O)N2CCN(C(=O)c3cc(OC)c(OC)c(OC)c3)CC2)cc1OCCCCOc1cc2c(cc1OC)C(=O)N1CCC[C@H]1C=N2
inactive: DU-145 prostate 113% | K-562 leukemia 116% | MALME-3M melanoma 126% | MDA-MB-231 breast 82.4% | SF-268 CNS 126% | SF-295 CNS 109% | SF-539 CNS 98.9% | M14 melanoma 115% | HCT-15 colon 118% | HT29 colon 45.8% | SNB-75 CNS 110% | SNB-19 CNS 99.4% | U251 CNS 101% | PC-3 prostate 104% | SK-MEL-5 melanoma 71% | UACC-62 melanoma 97.2% | LOX IMVI melanoma 106% | SK-MEL-28 melanoma 136%

COc1cccc2cc(-c3cc4ccccc4[nH]3)/c(=N/C(=S)Nc3ccccc3)oc12
active: SNB-75 CNS -45.3%
inactive: DU-145 prostate 74.4% | K-562 leukemia 84.4% | MALME-3M melanoma 78.9% | MDA-MB-231 breast 61.6% | SF-268 CNS 70.6% | SF-295 CNS 87.1% | SF-539 CNS 33% | M14 melanoma 70.6% | HCT-15 colon 89.2% | HT29 colon 81.8% | SNB-19 CNS 66.1% | U251 CNS 77% | PC-3 prostate 68.8% | SK-MEL-5 melanoma 76.1% | UACC-62 melanoma 76% | LOX IMVI melanoma 80% | SK-MEL-28 melanoma 80.1%

Oc1ccc(N=Cc2ccccc2)cc1
inactive: DU-145 prostate 89.5% | K-562 leukemia 32.6% | MALME-3M melanoma 83.5% | RXF 393 renal 114% | SF-268 CNS 95.9% | SF-295 CNS 112% | SF-539 CNS 94.9% | UACC-257 melanoma 106% | M14 melanoma 91.5% | HCT-15 colon 82% | HT29 colon 105% | SNB-75 CNS 105% | SNB-19 CNS 98.8% | U251 CNS 96.1% | PC-3 prostate 68.3% | SK-MEL-5 melanoma 83.4% | UACC-62 melanoma 97.5% | LOX IMVI melanoma 95.3% | SK-MEL-28 melanoma 113%

CCn1cc(C2NC(=O)c3cc(F)ccc3N2)c2cccc(Cl)c21 (stereo unspecified)
active: K-562 leukemia 5.32% | SF-539 CNS -26.6% | M14 melanoma 1.23% | HCT-15 colon 9.89% | HT29 colon 3.35% | SNB-75 CNS -24.9% | U251 CNS -14.2%
inactive: DU-145 prostate 11.6% | MALME-3M melanoma 53.7% | MDA-MB-231 breast 19% | SF-268 CNS 41.2% | SF-295 CNS 10.4% | SNB-19 CNS 34.3% | SK-MEL-5 melanoma 19.3% | UACC-62 melanoma 28.2% | LOX IMVI melanoma 16.5% | SK-MEL-28 melanoma 58.2%

O=C1Nc2cc(Cl)ccc2Oc2cc(Oc3ccccc3)ccc21
inactive: DU-145 prostate 71.5% | K-562 leukemia 25.5% | MALME-3M melanoma 87.1% | MDA-MB-231 breast 63.9% | SF-268 CNS 63% | SF-295 CNS 49% | SF-539 CNS 64.7% | M14 melanoma 41.1% | HCT-15 colon 46.7% | HT29 colon 17.4% | SNB-19 CNS 72.7% | U251 CNS 74.1% | PC-3 prostate 75.2% | SK-MEL-5 melanoma 34.5% | UACC-62 melanoma 59.6% | LOX IMVI melanoma 51.5% | SK-MEL-28 melanoma 71%

NC(=O)c1c(NC(=O)c2ccc3c(c2)OCO3)sc2c1CCC(=O)C2
active: K-562 leukemia 1.31% | MALME-3M melanoma -44% | MDA-MB-231 breast -20.5% | SF-295 CNS -4.12% | SF-539 CNS -55.5% | HCT-15 colon -40.5% | HT29 colon -45.5% | U251 CNS -9.21% | PC-3 prostate 3.13% | SK-MEL-5 melanoma -94.2% | UACC-62 melanoma -37.8% | SK-MEL-28 melanoma -38.7%
inactive: DU-145 prostate 40% | SF-268 CNS 21.5% | M14 melanoma 16.7% | SNB-19 CNS 14.3% | LOX IMVI melanoma 15%

CCN1C(=O)N(CC)C2C1NN=c1s/c(=C3\C(=O)N(C4CCCC4)c4ccccc43)c(=O)n12 (stereo unspecified)
inactive: MALME-3M melanoma 57.4% | MDA-MB-231 breast 19.7% | SF-268 CNS 43.4% | HCT-15 colon 15.8% | SNB-19 CNS 34.9% | U251 CNS 18.3% | PC-3 prostate 25.3% | SK-MEL-5 melanoma 12.7% | UACC-62 melanoma 34.9% | LOX IMVI melanoma 30.3% | SK-MEL-28 melanoma 57.9%
active: DU-145 prostate 7.65% | K-562 leukemia 4.67% | SF-295 CNS -6.11% | SF-539 CNS -39.3% | M14 melanoma 2.66% | HT29 colon 1.3% | SNB-75 CNS -21.9%

CCCCCCCCCCCCOB(OCCCCCCCCCCCC)OCCCCCCCCCCCC
inactive: DU-145 prostate 100% | K-562 leukemia 92.5% | MALME-3M melanoma 90.4% | RXF 393 renal 114% | SF-268 CNS 97.2% | SF-295 CNS 104% | SF-539 CNS 106% | UACC-257 melanoma 95.4% | M14 melanoma 117% | HCT-15 colon 105% | HT29 colon 105% | SNB-75 CNS 118% | SNB-19 CNS 106% | U251 CNS 94.4% | PC-3 prostate 98.5% | SK-MEL-5 melanoma 102% | UACC-62 melanoma 104% | LOX IMVI melanoma 89.7% | SK-MEL-28 melanoma 108%

Clc1ccc(-c2nc(-c3ccco3)cn3ccnc23)cc1
active: U251 CNS -51.3%
inactive: DU-145 prostate 67.3% | K-562 leukemia 68.9% | MALME-3M melanoma 77% | RXF 393 renal 41.6% | SF-268 CNS 64.3% | SF-295 CNS 15.1% | SF-539 CNS 62.2% | UACC-257 melanoma 75.2% | M14 melanoma 97.4% | HCT-15 colon 50.1% | HT29 colon 40.3% | SNB-75 CNS 32% | SNB-19 CNS 30.6% | PC-3 prostate 60.2% | SK-MEL-5 melanoma 58% | UACC-62 melanoma 88% | LOX IMVI melanoma 55.2% | SK-MEL-28 melanoma 102%

CCCn1c(=S)sc2c(Cl)nc(C)nc21
inactive: DU-145 prostate 124% | K-562 leukemia 103% | MALME-3M melanoma 104% | MDA-MB-231 breast 89.1% | SF-268 CNS 98.5% | SF-295 CNS 101% | SF-539 CNS 93.3% | M14 melanoma 101% | HCT-15 colon 12.7% | HT29 colon 84% | SNB-19 CNS 93.5% | U251 CNS 79% | PC-3 prostate 100% | SK-MEL-5 melanoma 108% | UACC-62 melanoma 54.7% | SK-MEL-28 melanoma 102%
active: SNB-75 CNS 8.62% | LOX IMVI melanoma -78.5%

COC(=O)c1ccc2nc(-c3cc4ccccc4n3C)n(CCCCOc3cc4c(cc3OC)C(=O)N3CCC[C@H]3C=N4)c2c1
inactive: DU-145 prostate 22.1% | K-562 leukemia 44.6% | SNB-19 CNS 11.3%
active: MALME-3M melanoma -80.1% | MDA-MB-231 breast -14.7% | SF-268 CNS 1.79% | SF-295 CNS -26.7% | SF-539 CNS -13.8% | M14 melanoma -12.7% | HCT-15 colon -19% | HT29 colon -53.7% | SNB-75 CNS -79.5% | U251 CNS 1.02% | PC-3 prostate -6.81% | SK-MEL-5 melanoma -75.6% | UACC-62 melanoma -95.9% | SK-MEL-28 melanoma -57.1%
